Among the data in the supplement of paper PMC10681739 are ETS1 binding intensity values, retold here.

The target in this experiment is T1, ETS1 (UniProt P14921).
T1 sequence: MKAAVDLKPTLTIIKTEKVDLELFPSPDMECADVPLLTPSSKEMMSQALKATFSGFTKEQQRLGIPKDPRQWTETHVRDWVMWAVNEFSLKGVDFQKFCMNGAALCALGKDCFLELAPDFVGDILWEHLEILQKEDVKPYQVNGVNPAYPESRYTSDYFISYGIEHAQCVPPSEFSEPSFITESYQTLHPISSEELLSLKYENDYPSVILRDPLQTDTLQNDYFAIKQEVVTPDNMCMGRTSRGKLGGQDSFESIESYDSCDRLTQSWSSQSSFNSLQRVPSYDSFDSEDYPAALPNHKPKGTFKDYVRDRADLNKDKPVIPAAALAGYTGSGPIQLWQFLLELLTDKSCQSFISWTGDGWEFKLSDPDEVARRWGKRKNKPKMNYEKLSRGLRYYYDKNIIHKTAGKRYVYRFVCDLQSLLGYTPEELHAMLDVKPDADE
Put plainly: ETS1 binding intensity (PBM fluorescence) in presence of RUNX1, normalised to ETS1-only experiment (arbitrary fluorescence units); higher = stronger binding. Particulars: ETS1 concentration 1 nM; RUNX1 concentration 25 nM. The protocol:
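Cooperative genomic-context PBM: 36-bp genomic probes with neighbouring ETS1 and RUNX1 sites, double-stranded on Agilent 4x180k arrays. Full-length recombinant human ETS1 (1 nM) was incubated alone or with RUNX1 (25 nM) and detected with anti-ETS1 antibody plus Alexa488 secondary. Value is the median fluorescence intensity over 4 replicate spots; the ETS1+RUNX1 data were normalised to the ETS1-only data using probes without RUNX1 sites. The 36-bp variable region sits on the array probe with constant linker/primer flanks that are not printed.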
For the sequence TGGGCTTTGCAGGAAGCTGTGGTTCACCTACAGCCT, the ETS1 binding intensity amounted to 2110.

On to TTACTTCTCAGGAAGCGCTGTGGGGCTGGGGTTGCT, for which the ETS1 binding intensity was 513.

For the sequence GAGAATGAAGAGGAAATGTGGGGACAGACAGAACTG, the ETS1 binding intensity came to 1170.

Turning to TTCATTTCTACCTTCCTGTGGTCTTTTTGCCTCCGA, the ETS1 binding intensity came out at 470.

Turning to GGAGGCGGAAGTGGAGGTTGTTGTGGCTCCGAGGGC, the ETS1 binding intensity came to 1950.

On to ACACAGGAAGGACGCACGCTCCCGCCCCAACCACAT, for which the ETS1 binding intensity was found to be 563.

Turning to GTACGACAGCGGGTTCCGGTGACCACGAAGGCGGCA, the ETS1 binding intensity was determined as 467.

On to TCCCTAAGTCACATCCTGTGGGCAAAGGCCCTAGCA, for which the ETS1 binding intensity was found to be 935.

For the sequence ACAAAGAAACCTACATCCTAAGCCACAGAATACAGC, the ETS1 binding intensity is 523.

For the sequence CTTACAGATAAGGAAACTGAGGTTAAAATGTAGGGG, the ETS1 binding intensity was found to be 656.

As for GGGCAGGTGCGGATGCCGAGGAGAGTGGTCACCTCG, the ETS1 binding intensity amounted to 435.

Take ACCGGCCGAGCCAACTTCCGGCCGCAGAGGCTGCCG: the ETS1 binding intensity worked out at 7630.

Consider ACCGCCGGAAGTTTCTGCCGCGGCTTTGCGGGGACG, for which the ETS1 binding intensity was determined as 9610.

Take GGGCAGGAAGGAAGAGGGCTCCTCCCCACAAGCTCT: the ETS1 binding intensity stood at 492.

Turning to GCACACCGGAACTCACACCTGAAACCACAGAACCAA, the ETS1 binding intensity came out at 4300.

As to TCCCCACATCCTTTAAAACGATGAGATAACCACATG, the ETS1 binding intensity was 636.

Regarding GATACTCTTCCTGTCATCCCATCCCCACAGCCTTAG, the ETS1 binding intensity is 501.

On to CAGGTTGTTGAGGATGTGGAGAAACCGCAACCTCGT, for which the ETS1 binding intensity was 7360.

On to TAAGTGCAGGAAACGGCTGTGTGGGTGTCAGTGATT, for which the ETS1 binding intensity turned out to be 1310.

Regarding CCCACTGATAAGACAGGATGTGGTAAAGAAGCCAGC, the ETS1 binding intensity was determined as 22800.

As to CCGCTGAGAACAGGATGTGGGTGTCAGGAGGTGAAG, the ETS1 binding intensity is 7410.

CCAGAAAGCTCCTCCTTCCGCCACAACACGATCACT: the ETS1 binding intensity stood at 451.

Take CCGCCCTAGAGCAGGAAATAGCGGTCAGCGCCAGCT: the ETS1 binding intensity was found to be 7280.

Take AAAACAACTTCCTTCCCCTCTCTCTCCACCACAGTC: the ETS1 binding intensity was found to be 560.

In the case of CCCCCTGAACATCCGGGGCCTTTTAACCGCCCACGG, the ETS1 binding intensity amounted to 1690.

For the sequence CACCCAAGGATATGCTTTTTTTTGGCAAGCCACATC, the ETS1 binding intensity stood at 451.

As to TGCTTCTGAGGAAGTGATCTGTGGTCAAAGAAAGAA, the ETS1 binding intensity is 2040.

For ATCTTCAGGAAGCGGTATCAACCTGAAAACCACCAC, the ETS1 binding intensity is 870.

Consider CTCCCCCCACGACTTCCCTCTGTGGCCCCGGGCCGC, for which the ETS1 binding intensity turned out to be 645.

For the sequence CCTTCCTTCCGGGGTCGGCCCCGCCCGCAAGCGCCG, the ETS1 binding intensity is 467.

As for GTTGGGCTTTGAGGATGTGGGTTCTAGAAGTTTACA, the ETS1 binding intensity stood at 2120.

For the sequence CCAGGGGCACACCGGAACCCACACCTGAAATCACAG, the ETS1 binding intensity is 739.

Consider GCCCACCCGCTTCCGGTTGTGGGCCCCGCCCGCCGA, for which the ETS1 binding intensity is 7350.

In the case of CCTCCTCTTCCTCCCCACTCTGCACATGCGGCTGGG, the ETS1 binding intensity came out at 344.

Regarding TGACATCCTCTGAGGCAGCAAGCTGCGGTGAAGTCT, the ETS1 binding intensity was 561.

Consider TGACTAAGACCGGAAGAAACCACAAAAACACAAAAA, for which the ETS1 binding intensity worked out at 6730.

For CTGTCCCTAGCAGGATGTGGTTTGCACATTGCTGCT, the ETS1 binding intensity was determined as 12500.

On to GGTACCAAGGGCAGAGGATGTGGTGAGGTGTGGAGG, for which the ETS1 binding intensity was 3140.

On to TGCTTCCCTTCCGTTCCGACAGCGAAAACCGCTGCC, for which the ETS1 binding intensity worked out at 783.

For the sequence AGGGACTTCCGGTGACCAGAGCACTAGCGCCGCAAA, the ETS1 binding intensity turned out to be 1990.
